From the supplement of paper PMC11732987, “Enantioselective OTUD7B fragment discovery through chemoproteomics screening and high-throughput optimisation” (Communications Chemistry, 2025)

How the values were obtained:
Assay in all cases: log2 ratio of Biotin-Ahx-Ub-VS probe labelling (fragment/DMSO); higher = less target engagement (more negative = stronger competition), active = hit call of the paper (q ≤ 0.05, log2 ratio ≤ -1)
Details in all cases: compound concentration: 200 uM; treatment time: 3 h
USP34 = USP34 (UniProt Q70CQ2)
In short: (§1)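 Each value is an average log2 ratio of fragment to vehicle, tested by unpaired t-test. The underlying Spectronaut label-free quantities were global-median-normalised, and only proteins with ≥2 unique peptides were included. Triplicate HEK293T lysate samples (495 µg) were exposed to fragment at 200 µM or vehicle for 3 h, then to Biotin-Ahx-Ub-VS at 0.5 µM final for 1 h, before NeutrAvidin enrichment of labelled DUBs, LysC and trypsin digestion, and diaPASEF LC-MS/MS.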

USP36 = target: T1, USP36 (UniProt Q9P275)
T1 sequence (whole entry): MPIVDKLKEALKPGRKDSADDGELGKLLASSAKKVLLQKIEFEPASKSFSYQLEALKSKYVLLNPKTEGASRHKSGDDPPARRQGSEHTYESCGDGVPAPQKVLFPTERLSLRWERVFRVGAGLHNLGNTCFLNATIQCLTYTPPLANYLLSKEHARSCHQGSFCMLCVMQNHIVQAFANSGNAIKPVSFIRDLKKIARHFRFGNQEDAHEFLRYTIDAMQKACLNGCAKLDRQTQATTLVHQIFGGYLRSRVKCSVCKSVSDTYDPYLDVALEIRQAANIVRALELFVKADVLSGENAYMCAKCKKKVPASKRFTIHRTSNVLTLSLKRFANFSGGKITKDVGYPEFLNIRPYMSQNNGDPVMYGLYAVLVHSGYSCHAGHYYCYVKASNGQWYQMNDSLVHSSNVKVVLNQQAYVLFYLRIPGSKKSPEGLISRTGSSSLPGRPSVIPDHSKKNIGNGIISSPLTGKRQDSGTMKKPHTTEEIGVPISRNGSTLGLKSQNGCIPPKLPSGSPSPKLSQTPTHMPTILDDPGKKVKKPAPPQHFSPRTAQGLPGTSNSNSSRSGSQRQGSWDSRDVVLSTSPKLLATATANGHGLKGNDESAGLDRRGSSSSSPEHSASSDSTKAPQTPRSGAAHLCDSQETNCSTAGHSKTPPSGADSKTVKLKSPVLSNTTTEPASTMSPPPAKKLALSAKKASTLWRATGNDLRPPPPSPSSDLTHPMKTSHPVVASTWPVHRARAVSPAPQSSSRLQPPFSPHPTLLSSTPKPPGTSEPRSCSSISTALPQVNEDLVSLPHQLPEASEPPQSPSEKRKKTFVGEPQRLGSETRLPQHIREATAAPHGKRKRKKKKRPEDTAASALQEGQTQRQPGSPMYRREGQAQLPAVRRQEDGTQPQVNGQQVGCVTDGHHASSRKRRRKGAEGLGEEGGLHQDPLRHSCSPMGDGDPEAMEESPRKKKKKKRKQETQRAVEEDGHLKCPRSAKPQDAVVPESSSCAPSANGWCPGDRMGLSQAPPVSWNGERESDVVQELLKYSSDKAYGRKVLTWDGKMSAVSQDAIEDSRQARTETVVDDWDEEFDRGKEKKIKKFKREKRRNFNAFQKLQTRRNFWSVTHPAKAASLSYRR
In short: as §1

USP38 = target: T2, USP38 (UniProt Q8NB14)
T2 sequence (whole entry): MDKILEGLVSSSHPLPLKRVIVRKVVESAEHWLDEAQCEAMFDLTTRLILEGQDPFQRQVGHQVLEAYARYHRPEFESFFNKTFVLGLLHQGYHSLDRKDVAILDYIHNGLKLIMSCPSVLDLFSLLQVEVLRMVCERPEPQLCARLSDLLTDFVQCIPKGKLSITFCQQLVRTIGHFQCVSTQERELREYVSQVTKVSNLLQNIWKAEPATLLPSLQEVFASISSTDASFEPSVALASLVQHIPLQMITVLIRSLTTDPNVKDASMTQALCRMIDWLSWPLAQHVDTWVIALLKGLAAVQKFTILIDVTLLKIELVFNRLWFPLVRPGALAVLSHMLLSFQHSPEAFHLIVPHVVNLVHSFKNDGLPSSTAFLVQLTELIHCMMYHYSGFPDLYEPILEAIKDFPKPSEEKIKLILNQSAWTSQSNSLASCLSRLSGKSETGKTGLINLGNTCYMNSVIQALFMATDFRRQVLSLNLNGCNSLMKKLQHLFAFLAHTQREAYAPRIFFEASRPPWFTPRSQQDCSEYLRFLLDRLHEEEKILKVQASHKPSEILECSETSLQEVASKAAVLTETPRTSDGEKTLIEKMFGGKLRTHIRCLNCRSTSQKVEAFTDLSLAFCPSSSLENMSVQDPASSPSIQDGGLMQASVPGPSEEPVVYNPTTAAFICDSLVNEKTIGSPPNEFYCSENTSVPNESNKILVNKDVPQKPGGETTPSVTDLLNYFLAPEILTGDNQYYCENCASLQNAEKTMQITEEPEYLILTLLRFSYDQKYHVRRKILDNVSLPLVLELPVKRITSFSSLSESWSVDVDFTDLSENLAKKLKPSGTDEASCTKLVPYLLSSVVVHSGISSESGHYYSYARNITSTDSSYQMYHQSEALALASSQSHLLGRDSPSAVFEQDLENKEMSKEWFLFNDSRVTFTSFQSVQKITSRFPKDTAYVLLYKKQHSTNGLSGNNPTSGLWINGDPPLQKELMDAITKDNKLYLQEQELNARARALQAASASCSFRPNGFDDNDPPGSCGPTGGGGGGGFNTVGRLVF
In short: as §1

USP39 = target: T3, USP39 (UniProt Q53GS9)
T3 sequence (whole entry): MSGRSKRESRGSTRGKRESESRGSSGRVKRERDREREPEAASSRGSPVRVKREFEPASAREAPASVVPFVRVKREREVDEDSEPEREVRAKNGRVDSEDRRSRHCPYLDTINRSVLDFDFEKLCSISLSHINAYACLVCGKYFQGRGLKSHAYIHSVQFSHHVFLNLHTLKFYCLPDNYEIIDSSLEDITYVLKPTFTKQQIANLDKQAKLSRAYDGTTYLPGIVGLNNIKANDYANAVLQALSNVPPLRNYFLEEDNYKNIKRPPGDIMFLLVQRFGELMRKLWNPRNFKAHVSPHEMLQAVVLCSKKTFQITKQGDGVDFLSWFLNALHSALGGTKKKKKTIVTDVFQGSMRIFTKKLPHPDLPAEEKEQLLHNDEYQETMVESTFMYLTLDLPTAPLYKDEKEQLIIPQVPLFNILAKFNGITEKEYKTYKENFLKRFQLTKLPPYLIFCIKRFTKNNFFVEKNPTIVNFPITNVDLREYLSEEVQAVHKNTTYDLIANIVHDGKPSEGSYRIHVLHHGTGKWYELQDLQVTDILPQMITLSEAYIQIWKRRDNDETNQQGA
In short: as §1

USP4 = target: T4, USP4 (UniProt Q13107)
T4 sequence (whole entry): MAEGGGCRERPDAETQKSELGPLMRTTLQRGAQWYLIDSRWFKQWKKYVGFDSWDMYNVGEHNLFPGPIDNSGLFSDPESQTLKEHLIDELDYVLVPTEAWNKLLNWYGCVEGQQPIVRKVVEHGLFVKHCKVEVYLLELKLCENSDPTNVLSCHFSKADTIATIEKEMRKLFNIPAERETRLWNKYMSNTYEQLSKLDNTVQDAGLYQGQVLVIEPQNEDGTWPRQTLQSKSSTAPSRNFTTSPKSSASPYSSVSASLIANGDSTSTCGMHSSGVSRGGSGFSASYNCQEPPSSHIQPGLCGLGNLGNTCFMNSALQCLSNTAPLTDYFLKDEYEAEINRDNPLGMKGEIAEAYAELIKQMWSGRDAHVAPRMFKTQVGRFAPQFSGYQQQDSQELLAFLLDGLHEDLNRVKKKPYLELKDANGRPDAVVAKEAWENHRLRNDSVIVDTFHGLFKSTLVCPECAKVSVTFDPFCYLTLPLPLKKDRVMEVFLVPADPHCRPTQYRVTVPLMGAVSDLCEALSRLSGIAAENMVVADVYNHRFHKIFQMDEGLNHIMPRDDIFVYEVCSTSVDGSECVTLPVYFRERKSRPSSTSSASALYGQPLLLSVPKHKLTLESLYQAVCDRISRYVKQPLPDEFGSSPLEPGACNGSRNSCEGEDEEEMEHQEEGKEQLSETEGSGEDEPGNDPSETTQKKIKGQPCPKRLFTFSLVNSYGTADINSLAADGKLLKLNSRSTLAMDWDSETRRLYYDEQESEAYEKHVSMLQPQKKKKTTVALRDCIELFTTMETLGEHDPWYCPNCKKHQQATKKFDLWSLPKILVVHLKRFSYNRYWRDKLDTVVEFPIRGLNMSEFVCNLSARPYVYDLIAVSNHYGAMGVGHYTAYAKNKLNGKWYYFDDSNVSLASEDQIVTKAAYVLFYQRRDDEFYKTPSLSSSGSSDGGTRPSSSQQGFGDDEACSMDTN
In short: as §1

Measured: log2 ratio of Biotin-Ahx-Ub-VS probe labelling

USP34, sequence (Q70CQ2 whole entry, the tested form may be a part): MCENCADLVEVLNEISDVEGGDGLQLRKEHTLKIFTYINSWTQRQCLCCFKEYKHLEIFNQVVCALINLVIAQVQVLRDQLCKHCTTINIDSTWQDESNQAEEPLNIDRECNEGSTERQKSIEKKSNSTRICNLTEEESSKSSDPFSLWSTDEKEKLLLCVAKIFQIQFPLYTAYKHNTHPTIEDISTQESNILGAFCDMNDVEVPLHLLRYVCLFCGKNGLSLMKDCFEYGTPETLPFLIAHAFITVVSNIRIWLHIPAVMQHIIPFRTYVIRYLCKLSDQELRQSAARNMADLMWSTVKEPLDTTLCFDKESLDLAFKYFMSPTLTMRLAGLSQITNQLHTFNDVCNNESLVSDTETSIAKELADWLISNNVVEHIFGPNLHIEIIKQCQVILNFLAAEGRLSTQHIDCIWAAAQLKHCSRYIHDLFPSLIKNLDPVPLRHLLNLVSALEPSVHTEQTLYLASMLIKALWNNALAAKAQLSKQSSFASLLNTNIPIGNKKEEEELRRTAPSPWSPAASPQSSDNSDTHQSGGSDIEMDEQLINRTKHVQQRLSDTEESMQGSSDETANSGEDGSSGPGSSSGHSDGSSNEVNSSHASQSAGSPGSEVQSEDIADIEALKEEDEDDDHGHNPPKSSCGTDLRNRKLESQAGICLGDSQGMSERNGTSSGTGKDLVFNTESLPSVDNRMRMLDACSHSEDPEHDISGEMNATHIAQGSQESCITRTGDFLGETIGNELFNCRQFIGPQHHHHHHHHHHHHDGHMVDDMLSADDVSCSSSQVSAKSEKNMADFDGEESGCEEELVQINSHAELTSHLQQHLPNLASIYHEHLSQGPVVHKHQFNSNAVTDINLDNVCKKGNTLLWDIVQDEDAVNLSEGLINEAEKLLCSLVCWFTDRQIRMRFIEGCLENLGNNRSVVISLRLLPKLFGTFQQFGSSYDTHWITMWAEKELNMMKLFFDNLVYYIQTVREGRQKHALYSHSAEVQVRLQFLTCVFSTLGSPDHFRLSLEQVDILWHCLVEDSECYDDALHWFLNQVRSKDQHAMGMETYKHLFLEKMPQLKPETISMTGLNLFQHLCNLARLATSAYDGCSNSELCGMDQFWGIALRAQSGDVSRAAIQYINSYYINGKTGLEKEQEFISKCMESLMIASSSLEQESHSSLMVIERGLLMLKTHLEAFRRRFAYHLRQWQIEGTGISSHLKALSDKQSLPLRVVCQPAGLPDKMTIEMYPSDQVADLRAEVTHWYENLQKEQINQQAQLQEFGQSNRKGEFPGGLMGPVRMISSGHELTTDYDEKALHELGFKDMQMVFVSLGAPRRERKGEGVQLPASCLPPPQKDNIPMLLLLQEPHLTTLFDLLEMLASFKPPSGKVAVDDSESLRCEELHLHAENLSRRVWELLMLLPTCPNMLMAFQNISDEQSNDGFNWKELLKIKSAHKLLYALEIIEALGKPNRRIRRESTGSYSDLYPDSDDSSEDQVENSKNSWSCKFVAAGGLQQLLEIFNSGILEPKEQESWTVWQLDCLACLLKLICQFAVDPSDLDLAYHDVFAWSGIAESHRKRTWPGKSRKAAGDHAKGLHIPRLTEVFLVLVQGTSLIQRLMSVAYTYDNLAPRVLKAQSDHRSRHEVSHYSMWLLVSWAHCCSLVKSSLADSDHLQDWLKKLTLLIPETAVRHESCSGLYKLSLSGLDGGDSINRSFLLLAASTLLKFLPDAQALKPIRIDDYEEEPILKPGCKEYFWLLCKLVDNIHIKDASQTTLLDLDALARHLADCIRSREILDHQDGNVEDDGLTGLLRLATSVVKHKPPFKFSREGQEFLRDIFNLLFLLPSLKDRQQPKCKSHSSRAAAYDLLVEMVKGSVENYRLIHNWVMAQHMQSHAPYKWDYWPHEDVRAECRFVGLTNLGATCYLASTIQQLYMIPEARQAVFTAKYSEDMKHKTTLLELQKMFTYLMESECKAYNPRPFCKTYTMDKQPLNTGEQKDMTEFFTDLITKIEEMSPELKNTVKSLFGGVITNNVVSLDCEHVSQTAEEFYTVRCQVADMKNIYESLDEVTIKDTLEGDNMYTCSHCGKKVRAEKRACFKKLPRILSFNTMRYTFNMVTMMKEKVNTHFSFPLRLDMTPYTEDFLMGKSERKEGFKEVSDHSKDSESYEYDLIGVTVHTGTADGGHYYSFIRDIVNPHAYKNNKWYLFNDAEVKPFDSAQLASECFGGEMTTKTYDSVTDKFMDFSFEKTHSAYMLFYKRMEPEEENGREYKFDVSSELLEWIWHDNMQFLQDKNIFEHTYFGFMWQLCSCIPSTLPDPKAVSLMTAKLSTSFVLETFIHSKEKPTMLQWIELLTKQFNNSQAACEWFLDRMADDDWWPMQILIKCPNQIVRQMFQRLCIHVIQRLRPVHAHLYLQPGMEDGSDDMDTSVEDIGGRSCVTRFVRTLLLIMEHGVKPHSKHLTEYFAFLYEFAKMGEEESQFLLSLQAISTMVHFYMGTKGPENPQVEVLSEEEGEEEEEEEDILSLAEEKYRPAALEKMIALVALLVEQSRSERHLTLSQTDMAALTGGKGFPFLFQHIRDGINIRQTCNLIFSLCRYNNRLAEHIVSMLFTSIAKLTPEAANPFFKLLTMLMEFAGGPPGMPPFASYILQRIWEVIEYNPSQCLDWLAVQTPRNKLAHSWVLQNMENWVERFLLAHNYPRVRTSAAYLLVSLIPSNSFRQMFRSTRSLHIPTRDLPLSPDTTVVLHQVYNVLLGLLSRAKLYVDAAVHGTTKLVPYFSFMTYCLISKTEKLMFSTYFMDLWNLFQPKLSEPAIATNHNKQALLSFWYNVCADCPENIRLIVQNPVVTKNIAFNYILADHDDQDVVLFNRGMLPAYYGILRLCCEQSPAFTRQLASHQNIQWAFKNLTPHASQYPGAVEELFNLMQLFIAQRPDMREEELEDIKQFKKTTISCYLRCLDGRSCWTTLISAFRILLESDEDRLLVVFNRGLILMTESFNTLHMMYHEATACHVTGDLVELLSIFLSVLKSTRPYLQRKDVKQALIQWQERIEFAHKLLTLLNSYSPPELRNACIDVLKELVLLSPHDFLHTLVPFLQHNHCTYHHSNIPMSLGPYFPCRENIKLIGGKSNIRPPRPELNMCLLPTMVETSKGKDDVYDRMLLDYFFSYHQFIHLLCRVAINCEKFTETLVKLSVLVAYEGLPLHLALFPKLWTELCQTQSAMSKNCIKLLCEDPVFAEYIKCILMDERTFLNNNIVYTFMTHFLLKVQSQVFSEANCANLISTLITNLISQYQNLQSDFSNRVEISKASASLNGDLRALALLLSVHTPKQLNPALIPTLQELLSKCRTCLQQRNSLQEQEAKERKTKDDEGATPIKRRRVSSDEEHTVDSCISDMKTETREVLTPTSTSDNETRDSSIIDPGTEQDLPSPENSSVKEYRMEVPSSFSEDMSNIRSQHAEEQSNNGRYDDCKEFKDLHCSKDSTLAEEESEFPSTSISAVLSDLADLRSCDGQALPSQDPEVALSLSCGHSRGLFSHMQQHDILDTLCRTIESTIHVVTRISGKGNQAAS

Cl.O=C(CCl)N1CCc2ncncc2C1
inactive: USP34 -0.136 | USP36 0.0811 | USP38 -0.0489 | USP39 0.321 | USP4 -0.201
